Results published in the supplement of paper PMC8728848.
Shown is part of a subset that was picked to be rich in the strongest signals.

Tests used:
Assay in all cases: glycan array binding signal (z-score within array); higher = stronger binding
Conditions in all cases: glycan notation: IUPAC condensed, linker removed
[1] = target: Fuc(a1-2)Gal(b1-3)GalNAc(b1-3)Gal(a1-4)Gal(b1-4)Glc
Method in brief: (§1)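 Arrays were curated from the Consortium for Functional Glycomics database, 3228 in total, and kept only where the protein sequence was available. Binding is expressed as a within-array Z-score. This score was averaged across arrays of the same protein sequence at different concentrations or buffers and across linkers, and negative values can be read as non-binding.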

[2] = target: Fuc(a1-2)Gal(b1-3)GlcNAc(b1-3)[Gal(b1-4)GlcNAc(b1-6)]Gal(b1-4)Glc
Method in brief: as §1

[3] = target: Fuc(a1-2)Gal(b1-3)[Fuc(a1-4)]GlcNAc(b1-2)Man(a1-3)[Fuc(a1-2)Gal(b1-3)[Fuc(a1-4)]GlcNAc(b1-2)Man(a1-6)]Man(b1-4)GlcNAc(b1-4)[Fuc(a1-6)]GlcNAc(b1-4)[Fuc(a1-6)]GlcNAc
Method in brief: as §1

[4] = target: Fuc(a1-2)Gal(b1-4)GlcNAc(b1-3)GalNAc
Method in brief: as §1

[5] = target: Fuc(a1-2)Gal(b1-4)GlcNAc(b1-3)[Fuc(a1-2)Gal(b1-4)GlcNAc(b1-6)]GalNAc
Method in brief: as §1

[6] = target: Fuc(a1-2)Gal(b1-4)GlcNAc(b1-3)[Fuc(a1-3)[Gal(b1-4)]GlcNAc(b1-6)]Gal(b1-4)Glc
Method in brief: as §1

[7] = target: Fuc(a1-2)Gal(b1-4)[Fuc(a1-3)]GlcNAc
Method in brief: as §1

[8] = target: Fuc(a1-2)[Gal(a1-3)]Gal(b1-3)GlcNAc(b1-6)GalNAc
Method in brief: as §1

[9] = target: Fuc(a1-2)[Gal(a1-3)]Gal(b1-4)GlcNAc(b1-2)Man(a1-3)[Fuc(a1-2)[Gal(a1-3)]Gal(b1-4)GlcNAc(b1-2)Man(a1-6)]Man(b1-4)GlcNAc(b1-4)GlcNAc
Method in brief: as §1

[10] = target: Fuc(a1-2)[Gal(a1-4)]Gal(b1-4)GlcNAc
Method in brief: as §1

[11] = target: Fuc(a1-2)[GalNAc(a1-3)]Gal(b1-4)GlcNAc(b1-6)GalNAc
Method in brief: as §1

[12] = target: Gal(a1-3)Gal(b1-3)GlcNAc
Method in brief: as §1

[13] = target: Gal(a1-3)Gal(b1-3)GlcNAc(b1-2)Man(a1-3)[Gal(a1-3)Gal(b1-3)GlcNAc(b1-2)Man(a1-6)]Man(b1-4)GlcNAc(b1-4)GlcNAc
Method in brief: as §1

[14] = target: Gal(a1-3)[Gal(a1-4)]Gal(b1-4)GlcNAc
Method in brief: as §1

[15] = target: Gal(a1-4)GlcNAc
Method in brief: as §1

[16] = target: Gal(b1-3)GlcNAc(b1-3)Gal(b1-4)GlcNAc(b1-6)[Gal(b1-3)GlcNAc(b1-3)]Gal(b1-4)Glc
Method in brief: as §1

[17] = target: Gal(b1-3)[Fuc(a1-4)]GlcNAc(b1-2)Man(a1-3)[Gal(b1-3)[Fuc(a1-4)]GlcNAc(b1-2)Man(a1-6)]Man(b1-4)GlcNAc(b1-4)[Fuc(a1-6)]GlcNAc
Method in brief: as §1

[18] = target: Gal(b1-4)Glc
Method in brief: as §1

[19] = target: Gal(b1-4)Glc6S
Method in brief: as §1

[20] = target: Gal(b1-4)GlcNAc(b1-3)Gal(b1-3)GlcNAc
Method in brief: as §1

[21] = target: Gal(b1-4)GlcNAc(b1-3)Gal(b1-4)GlcNAc(b1-2)[Gal(b1-4)GlcNAc(b1-3)Gal(b1-4)GlcNAc(b1-6)]Man(a1-6)[Gal(b1-4)GlcNAc(b1-3)Gal(b1-4)GlcNAc(b1-2)Man(a1-3)]Man(b1-4)GlcNAc(b1-4)[Fuc(a1-6)]GlcNAc
Method in brief: as §1

[22] = target: Gal(b1-4)GlcNAc(b1-3)Gal(b1-4)GlcNAc(b1-3)Gal(b1-4)GlcNAc(b1-3)Gal(b1-4)GlcNAc(b1-3)Gal(b1-4)GlcNAc(b1-3)Gal(b1-4)GlcNAc(b1-2)Man(a1-3)[Gal(b1-4)GlcNAc(b1-3)Gal(b1-4)GlcNAc(b1-3)Gal(b1-4)GlcNAc(b1-3)Gal(b1-4)GlcNAc(b1-3)Gal(b1-4)GlcNAc(b1-3)Gal(b1-4)GlcNAc(b1-2)Man(a1-6)]Man(b1-4)GlcNAc(b1-4)GlcNAc
Method in brief: as §1

[23] = target: Gal(b1-4)GlcNAc(b1-3)Gal(b1-4)GlcNAc(b1-3)GalNAc
Method in brief: as §1

[24] = target: Gal(b1-4)GlcNAc(b1-3)[Gal(b1-4)GlcNAc(b1-6)]Gal(b1-4)GlcNAc
Method in brief: as §1

[25] = target: Gal4S(b1-4)GlcNAc
Method in brief: as §1

[26] = target: Gal6S(b1-3)GlcNAc
Method in brief: as §1

[27] = target: GalNAc(b1-3)Gal(a1-4)Gal(b1-4)GlcNAc(b1-3)Gal(b1-4)Glc
Method in brief: as §1

[28] = target: GalNAc(b1-4)Gal(b1-4)Glc
Method in brief: as §1

[29] = target: GalNAc6S(b1-4)GlcNAc
Method in brief: as §1

[30] = target: GlcNAc(a1-4)Gal(b1-4)GalNAc
Method in brief: as §1

[31] = target: GlcNAc(a1-4)Gal(b1-4)GlcNAc
Method in brief: as §1

[32] = target: GlcNAc(a1-4)Gal(b1-4)GlcNAc(b1-3)Gal(b1-4)GlcNAc(b1-3)Gal(b1-4)GlcNAc
Method in brief: as §1

[33] = target: GlcNAc(b1-2)Man(a1-3)[GlcNAc(b1-2)Man(a1-6)]Man(b1-4)GlcNAc(b1-4)[Fuc(a1-6)]GlcNAc
Method in brief: as §1

[34] = target: GlcNAc(b1-2)Man(a1-3)[GlcNAc(b1-4)][GlcNAc(b1-2)Man(a1-6)]Man(b1-4)GlcNAc(b1-4)[Fuc(a1-6)]GlcNAc
Method in brief: as §1

[35] = target: Man(a1-3)[Man(a1-6)]Man(a1-6)[Man(a1-3)]Man(b1-4)GlcNAc(b1-4)GlcNAc
Method in brief: as §1

[36] = target: Man(b1-4)GlcNAc
Method in brief: as §1

[37] = target: Neu5Ac(a2-3)Gal(b1-3)GalNAc(b1-3)Gal(a1-4)Gal(b1-4)Glc
Method in brief: as §1

[38] = target: Neu5Ac(a2-3)Gal(b1-4)GlcNAc(b1-2)Man(a1-3)[GlcNAc(b1-4)][Neu5Ac(a2-3)Gal(b1-4)GlcNAc(b1-2)Man(a1-6)]Man(b1-4)GlcNAc(b1-4)GlcNAc
Method in brief: as §1

[39] = target: Neu5Ac(a2-3)Gal(b1-4)GlcNAc(b1-3)Gal(b1-4)GlcNAc(b1-3)Gal(b1-4)GlcNAc(b1-2)Man(a1-3)[Neu5Ac(a2-3)Gal(b1-4)GlcNAc(b1-3)Gal(b1-4)GlcNAc(b1-3)Gal(b1-4)GlcNAc(b1-2)Man(a1-6)]GalNAc
Method in brief: as §1

[40] = target: Neu5Ac(a2-3)Gal(b1-4)GlcNAc(b1-3)[Neu5Ac(a2-3)Gal(b1-4)GlcNAc(b1-6)]GalNAc
Method in brief: as §1

[41] = target: Neu5Ac(a2-3)GalNAc
Method in brief: as §1

[42] = target: Neu5Ac(a2-3)[GalNAc(b1-4)]Gal(b1-4)GlcNAc
Method in brief: as §1

[43] = target: Neu5Ac(a2-6)Gal(b1-4)GlcNAc(b1-2)Man(a1-3)[Man(a1-6)]Man(b1-4)GlcNAc(b1-4)GlcNAc
Method in brief: as §1

[44] = target: Neu5Ac(a2-6)Gal(b1-4)GlcNAc(b1-2)Man(a1-6)[Man(a1-3)]Man(b1-4)GlcNAc(b1-4)GlcNAc
Method in brief: as §1

[45] = target: Neu5Ac(a2-6)Gal(b1-4)GlcNAc(b1-2)[Neu5Ac(a2-6)Gal(b1-4)GlcNAc(b1-4)]Man(a1-3)[GlcNAc(b1-4)][Neu5Ac(a2-6)Gal(b1-4)GlcNAc(b1-4)Man(a1-6)]Man(b1-4)GlcNAc(b1-4)GlcNAc
Method in brief: as §1

[46] = target: Neu5Ac(a2-6)Gal(b1-4)GlcNAc(b1-3)Gal(b1-4)GlcNAc(b1-3)Gal(b1-4)GlcNAc(b1-2)Man(a1-3)[Neu5Ac(a2-6)Gal(b1-4)GlcNAc(b1-3)Gal(b1-4)GlcNAc(b1-3)Gal(b1-4)GlcNAc(b1-2)Man(a1-6)]GalNAc
Method in brief: as §1

[47] = target: Neu5Ac(a2-6)Gal(b1-4)GlcNAc(b1-3)Gal(b1-4)GlcNAc(b1-6)[Gal(b1-3)]GalNAc
Method in brief: as §1

[48] = target: Neu5Ac(a2-6)Gal(b1-4)GlcNAc(b1-3)Gal(b1-4)[Fuc(a1-3)]GlcNAc(b1-3)Gal(b1-4)[Fuc(a1-3)]GlcNAc
Method in brief: as §1

[49] = target: Neu5Ac(a2-6)Gal(b1-4)GlcNAc(b1-3)GalNAc
Method in brief: as §1

[50] = target: Neu5Ac(a2-6)GlcNAc(b1-4)GlcNAc(b1-4)GlcNAc
Method in brief: as §1

[51] = target: Neu5Ac(a2-8)Neu5Ac
Method in brief: as §1

[52] = target: Neu5Ac(a2-8)Neu5Gc(a2-3)Gal(b1-4)GlcNAc
Method in brief: as §1

[53] = target: Neu5Gc(a2-3)Gal(b1-4)GlcNAc
Method in brief: as §1

B1: PX14375F-bfa-539-21-539 (Bacteroides fragilis) (protein)
chain: EDFLQKDPPSSPSQSVFWQKKSDFESALAGTYSVMYSGVFSQIMPCLDGLTDNAIVQHSEGTYGWAKTIAQGDLTPNQGGFVTDIYGNCYKGIARVHILMEQLDQYTGSDISADEKKFMLAQCKALRGYFYSWLYQCYKEVPVVTQSLDLNTMYQPKATRAEVLNRVMTDYDEAISELPDKLYSDSQTSGRFTVSAVKALKARILLFDAYDSNGKAISSKMEEVLTLLQSIKGYSLAARVRDNFISEKQLASPEIMFSVRFLRPNLTHSMDLYYGAWAVLDPTRNMVDAFECTDGKPWGESPLTVRPDESILYGNDDALKKAERAKMFMNRDRRLYESVNHSMMANFVDDGFKDEEVQVNESNNKGPTGFSALKYVQPTDVTPGYSTVSDADIVVLRYAHVLLMIAEAENEAHGATTTALNAINEVRTRSGQPAIEAGISQDDLRERIRNEWRIETCFEGLRYFQLKRWKLMDKRVNGVEDPAYPGYIKVYKPAFEFFPIPQSEIDKAGGVLKQDPAYE
[1]
  glycan array binding signal (z-score): 1.21
[2]
  glycan array binding signal (z-score): -0.583
[3]
  glycan array binding signal (z-score): 0.238
[4]
  glycan array binding signal (z-score): 0.334
[5]
  glycan array binding signal (z-score): 0.212
[6]
  glycan array binding signal (z-score): 0.539
[7]
  glycan array binding signal (z-score): -0.409
[8]
  glycan array binding signal (z-score): -0.329
[9]
  glycan array binding signal (z-score): 6.22
[10]
  glycan array binding signal (z-score): 2.7
[11]
  glycan array binding signal (z-score): -0.169
[12]
  glycan array binding signal (z-score): -0.042
[13]
  glycan array binding signal (z-score): 2.35
[14]
  glycan array binding signal (z-score): 3.97
[15]
  glycan array binding signal (z-score): -0.504
[16]
  glycan array binding signal (z-score): -0.107
[17]
  glycan array binding signal (z-score): 2.29
[18]
  glycan array binding signal (z-score): -0.577
[19]
  glycan array binding signal (z-score): 0.083
[20]
  glycan array binding signal (z-score): -0.243
[21]
  glycan array binding signal (z-score): 5.95
[22]
  glycan array binding signal (z-score): 4.05
[23]
  glycan array binding signal (z-score): 2.44
[24]
  glycan array binding signal (z-score): 0.637
[25]
  glycan array binding signal (z-score): -0.679
[26]
  glycan array binding signal (z-score): -0.321
[27]
  glycan array binding signal (z-score): -0.311
[28]
  glycan array binding signal (z-score): 0.504
[29]
  glycan array binding signal (z-score): -0.468
[30]
  glycan array binding signal (z-score): -0.334
[31]
  glycan array binding signal (z-score): 0.011
[32]
  glycan array binding signal (z-score): -0.081
[33]
  glycan array binding signal (z-score): -0.47
[34]
  glycan array binding signal (z-score): -0.471
[35]
  glycan array binding signal (z-score): -0.28
[36]
  glycan array binding signal (z-score): -0.448
[37]
  glycan array binding signal (z-score): -0.715
[38]
  glycan array binding signal (z-score): 0.245
[39]
  glycan array binding signal (z-score): 4.15
[40]
  glycan array binding signal (z-score): -0.205
[41]
  glycan array binding signal (z-score): -0.323
[42]
  glycan array binding signal (z-score): -0.459
[43]
  glycan array binding signal (z-score): -0.309
[44]
  glycan array binding signal (z-score): -0.518
[45]
  glycan array binding signal (z-score): -0.061
[46]
  glycan array binding signal (z-score): 2.67
[47]
  glycan array binding signal (z-score): -0.919
[48]
  glycan array binding signal (z-score): -0.045
[49]
  glycan array binding signal (z-score): -0.096
[50]
  glycan array binding signal (z-score): -0.585
[51]
  glycan array binding signal (z-score): -0.05
[52]
  glycan array binding signal (z-score): 15.8
[53]
  glycan array binding signal (z-score): -0.782
